From the emibetuzumab library of Makowski et al. (2022)
Some of the results follow. The hit rate among all sequences tested is not known here.

B1: VH:VL chains; a variant is named by its letters at X, in order (parent)
chain 1: QVQLVQSGAEVKKPGASVKVSCKASGYTFTDYXMHWVRQAPGQGLEWMGXVNPNXXXTTYNQKFEGRVTMTTDTSTSTAYMELRSLRSDDTAVYYCARXNXLDXWGQGTTVTVSS
chain 2: DIQMTQSPSSLSASVGDRVTITCSVSSSVSSIYLHWYQQKPGKAPKLLIYSTSNLASGVPSRFSGSGSGTDFTLTISSLQPEDFATYYCQVYSGYPLTFGGGTKVEIK

Variants of: B1
Assay: yeast display scFab, FACS + sequencing
Conditions: with MET
Procedure, shortened: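 Round-3 sorted and input populations from a heavy-chain CDR mutant scFab yeast library were deep sequenced in two replicates. Sorting used FACS on cells labelled for 3 h at room temperature with 1 nM HGFR-Fc and anti-Myc in PBSB with 1% milk, keeping the top 50% antigen-positive cells. Any sequence seen in both antigen-positive samples was called a binder, while one seen only in the input was called a non-binder.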

Variant	antigen binding call
DATGGSGD	no binding
FKATTVVD chain 1 S88F	no binding
FKGRGAAS	binds
DKGGGFAV	no binding
VKGKGDAV	no binding
YKGGGSAV	binds
YRGKGSAV	binds
FRGKGSAV	binds
AKGKGAAV	no binding
FKGKGAAV	binds
YEGGGSAV	no binding
DAGGADAV	no binding
DEGGTDWY	no binding
YTRGAAGY	no binding
YKRRDAVY	no binding
YKRGDAGY	binds
YKRESAGY	binds
YARETDVV	no binding
DGARNAGV	no binding
VTGTGSSA	no binding
YRKGGAGS	binds
FRKGGAGS	binds
YRKGGAAS	binds
YRKGGFSS	no binding

Variant	antigen binding call
FRKRSFSS	no binding
YRRGAAAA	binds
ARRGSDVA	no binding
YETGAAAA	no binding
YRRGSAVA	binds
DREEGAVA	no binding
YRRGGAAA	binds
YTRGADGA	no binding
YRTEGAVA	binds
DETGGDWF	no binding
VEEEGDWV	no binding
VTGTGDWF	no binding
YRRGGAVA	binds
YRRGAAWA	binds
YRRGGAWA	binds
YREKAAWA	no binding
YRRGSAWA	binds
YTRGADWA	no binding
DEGGDDAA	no binding
VKGRADSA	no binding
VEKTGVGA	no binding
YAAKTAAA	no binding
YRAGTAAA	binds
YRAKGAAA	binds

Variant	antigen binding call
DRAGDAAA	no binding
YRAGSAAA	binds
YRAESAAA	binds
YEAGTAVA	no binding
VAEGGYAV	no binding
VTAEDFGV	no binding
AARADAVA	no binding
DGGKNDLA	no binding
VKGRGSSF	binds
VKEKGDSA	no binding
VKGRGDSF	no binding
VTGRGDVF	no binding
YAGRGDWF	no binding
VKEKGYLV	no binding
DKGRGSSA	no binding
VEGRGDVF	no binding
YGGRGSWV	no binding
VKGRGSVF	binds
VKEKGSLF	binds
YKGRGSWF	binds
VTTRADVV	no binding
YTGGADAV	no binding
YKGRGSLF	binds
YKARSALF	binds

Variant	antigen binding call
DGARGALF	no binding
YKGRGALF	binds
VKGRGSLF	binds
VKGRASGF	no binding
DAGGADWA	no binding
SARTDFWF chain 1 K19N	no binding
ATKTAFVS chain 1 M34I	no binding
SEAGDAVV	no binding
VTTRADVY	no binding
FRGESAGV	binds
FKGEGAGV	no binding
FRGESAGS	binds
DAKENDVF	no binding
VEGTSDLS	no binding
YRKGSSGA	binds
FARKGSGA	no binding
YRKGGSGA	binds
YTTGGDGA	no binding
YTKRSSGA	no binding
YRTGGSGA	binds
YRRKGSGA	binds
YAKADSGA	no binding
VKTGGAGA	no binding
DATGGSGA	no binding

Variant	antigen binding call
YKTGGSGA	binds
YRGKASWD	binds
YRGRSSWD	binds
DAGTGSWD	no binding
YRGRDSWD	binds
VTTKSSSA	no binding
ATATADWA	no binding
DKRKGVAF	no binding
VKGRASSV	no binding
VRTEDSSV	binds
VRTEDFGV	no binding
VRTEDDWV	no binding
VTEEGSSV	no binding
VEAGDSWV	no binding
VRAEGSSV	binds
VRAGDDGV	no binding
VETEGSSV	no binding
VRRKSSSV	binds
VTGTASSV	no binding
VRAGDSSV	binds
VETEGDGV	no binding
ATGANAGD	no binding
AETGASLS	no binding
DTKAADWV	no binding

Variant	antigen binding call
DREGGVSD	no binding
DRRRGALD	binds
SAREGALD	no binding
DATGGALD	no binding
SRRRGALD	binds
SGRGNALD	no binding
VTATADWA	no binding
VKGRADWD	no binding
SEEEGAGD	no binding
VAGTGDGV	no binding
YRRKDALA	binds
YAKRDALA	no binding
VRRKDFLA	no binding
YRAKDALA	binds
YRGKDALA	binds
DTTGSDWV	no binding
VAGTGDVY	no binding
YRGRDVGY	no binding
VRGRGVGY	binds
YRGRGVGY	binds
VKGRSVGY	no binding
VTGEDDWY	no binding
DTKAADVA	no binding
SEARSDGY	no binding

Variant	antigen binding call
YKGRGYAD	no binding
YKGRGDAD	binds
YKGKGFGD	no binding
YKGRGDGD	binds
YKGRGFGD	binds
YGGRGDAD	no binding
YKGADFGD	no binding
YKGRGYGD	binds
YAGRGDAD	no binding
SAGRGYGD	no binding
YEGGGDVA	no binding
VGAEGVWS chain 1 G66S	no binding
VEGGGDVD	no binding
VAGAGDSV	no binding
YAGRGVGD	no binding
YAGRGDVD	no binding
YAGRGDLD	binds
YKGKGDGD	binds
YKGRGVGD	binds
YAGRGDLV	no binding
VKTGGDGD	no binding
VEEEDYSS	no binding
FAAKTAAA	no binding
FRARSAAA	binds

Variant	antigen binding call
FRAGGAAA	binds
FRKGGAAA	binds
YRGRSAGA	binds
YRGGSAGA	binds
DRGRDAGA	no binding
VKGRGSWY	binds
VKGRGFWY	no binding
VKTGGAWY	no binding
VKGRADWY	no binding
VKGRGAWY	binds
VAAAGAAV	no binding
YKTRSSAD	binds
DKKEDSAD	no binding
YKTRGSLD	binds
DKEGGSAD	no binding
DKTGDSAD	binds
YKTRGSAD	binds
VKKESDSY	no binding
YAREDDGA	no binding
ARRGGSVD	no binding
YRRGGSVD	binds
YRRGTSVD	binds
DATGGDWA	no binding
YRRRGFGA	binds

Variant	antigen binding call
YRRRGAGA	binds
ARRRGSGA	no binding
YRRRGVGA	binds
YRRRGSGA	binds
YARRGDGA	no binding
YARADDSA	no binding
DTTGSSGV	no binding
VEAGDDAA	no binding
VKGRADLV	no binding
VEGRGDGY	no binding
VKGKDVGY	no binding
VKGRGVGY	no binding
YKGRGDGY	binds
YKGRGVGY	binds
YKGRGDWY	binds
DEGRGDWY	no binding
VKGRGAGY	binds
DAGRGDGY	no binding
YTGTSDWY	no binding
